# Results taken from PubChem BioAssay (EPA / NIEHS).
# Where “and” joins values, the source holds several entries; their conditions need not be identical. Equal entries are not always repeated. Records with an inconclusive call do not appear. Calls of active or inactive are those of the source. Rule for the calls, unless noted: active = hit-call score of the fitted dose curve at least 0.9, where 1 is the maximum; inactive = score below 0.9.
# Key:
# [1] = read-out: Phosphatase and tensin (PTEN), PTEN (gene 5728); test: LTEA_HepaRG_PTEN: Life Technologies and Expression Analysis (LTEA) Assay for Phosphatase and tensin (PTEN) using HepaRG (AID 2283523); conditions: mRNA level, 48 h; actives raise or lower the signal
# Procedure, shortened: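 Expression of PTEN is quantified in the human liver line HepaRG following two days of dosing (top concentration 100 uM, half-log dilutions, 0.5% DMSO). Values derive from bidirectional curve fitting relative to DMSO controls.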
# [2] = read-out: solute carrier (SLC22A1), SLC22A1 (gene 6580); test: LTEA_HepaRG_SLC22A1: Life Technologies and Expression Analysis (LTEA) Assay for solute carrier (SLC22A1) using HepaRG (AID 2283524); conditions: mRNA level, 48 h; actives raise or lower the signal
# Procedure, shortened: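 Transcript induction or suppression of SLC22A1 in human HepaRG cultures is scored after 48 h chemical treatment, with DMSO (0.5%) as baseline for bidirectional fitting. Concentrations span eight half-log points topping at 100 uM.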
# [3] = read-out: Pyruvate Dehydrogenase Kinase 4 (PDK4), PDK4 (gene 5166); test: LTEA_HepaRG_PDK4: Life Technologies and Expression Analysis (LTEA) Assay for Pyruvate Dehydrogenase Kinase 4 (PDK4) using HepaRG (AID 2283525); conditions: mRNA level, 48 h; actives raise or lower the signal
# Procedure, shortened: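 Eight-point, half-log concentration series (max 100 uM, 0.5% DMSO) applied to differentiated HepaRG cells for 48 h in duplicate. Endpoint: PDK4 mRNA induction or repression by qRT-PCR against DMSO baseline.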
# [4] = read-out: NAD(P)H dehydrogenase [quinone] 1 (NQO1), NQO1 (gene 1728); test: LTEA_HepaRG_NQO1: Life Technologies and Expression Analysis (LTEA) Assay for NAD(P)H dehydrogenase [quinone] 1 (NQO1) using HepaRG (AID 2283526); conditions: mRNA level, 48 h; actives raise or lower the signal
# Procedure, shortened: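 In this assay, gene expression is read by qRT-PCR after 48 h exposure of HepaRG cells to eight concentrations (max 100 uM, half-log) in 0.5% DMSO. Each chemical runs in duplicate, and activity is scored relative to vehicle.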
# [5] = read-out: Nuclear factor erythroid 2-related factor 2 (Homo sapiens) (UniProt Q16236); test: LTEA_HepaRG_NFE2L2: Life Technologies and Expression Analysis (LTEA) Assay for Nuclear factor erythroid 2-related factor 2 (NFE2L2) Transcription Factor using HepaRG (AID 2283527); conditions: mRNA level, 48 h; actives raise or lower the signal;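 note: TaqMan qRT-PCR transcript level normalised to ACTB GAPDH and POLR2A housekeeping genes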
# Procedure, shortened: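 Human liver HepaRG line treated in duplicate for 48 h with an eight-point series topping at 100 uM. Gene expression of NFE2L2 by qRT-PCR, bidirectionally fitted against the vehicle control.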
# [6] = read-out: succinate dehydrogenase complex iron sulfur subunit B (SDHB), SDHB (gene 6390); test: LTEA_HepaRG_SDHB: Life Technologies and Expression Analysis (LTEA) Assay for succinate dehydrogenase complex iron sulfur subunit B (SDHB) using HepaRG (AID 2283528); conditions: mRNA level, 48 h; actives raise or lower the signal
# Procedure, shortened: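 HepaRG, 48 h exposure, 8-pt half-log series from 100 uM in 0.5% DMSO, duplicates. Readout: SDHB mRNA by Fluidigm qRT-PCR vs housekeeping genes; bidirectional fit relative to DMSO.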
# [7] = read-out: Signal transducer and activator of transcription 3 (Homo sapiens) (UniProt P40763); test: LTEA_HepaRG_STAT3: Life Technologies and Expression Analysis (LTEA) Assay for Signal transducer and activator of transcription (STAT3) using HepaRG (AID 2283529); conditions: mRNA level, 48 h; actives raise or lower the signal
# Procedure, shortened: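 In this transcriptional endpoint, HepaRG cultures receive test chemicals at up to 100 uM for 48 h, tested in duplicate. STAT3 mRNA is normalized to ACTB, GAPDH and POLR2A.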
# [8] = read-out: solute carrier (SLCO1B1), SLCO1B1 (gene 10599); test: LTEA_HepaRG_SLCO1B1: Life Technologies and Expression Analysis (LTEA) Assay for solute carrier (SLCO1B1) using HepaRG (AID 2283530); conditions: mRNA level, 48 h; actives raise or lower the signal
# Procedure, shortened: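 Differentiated human HepaRG cells, plated 48 h, switched to serum-free induction medium and exposed in duplicate for 48 h to 8 half-log concentrations (top 100 uM) in 0.5% DMSO. SLCO1B1 mRNA by TaqMan qRT-PCR, normalized to ACTB/GAPDH/POLR2A.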
# [9] = read-out: sulfotransferase 2A1 (SULT2A1), SULT2A1 (gene 6822); test: LTEA_HepaRG_SULT2A1: Life Technologies and Expression Analysis (LTEA) Assay for sulfotransferase 2A1 (SULT2A1) using HepaRG (AID 2283531); conditions: mRNA level, 48 h; actives raise or lower the signal
# Procedure, shortened: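 Differentiated human HepaRG cells in serum-free induction medium were exposed for 48 h to eight half-log concentrations (top 100 uM, 0.5% DMSO). SULT2A1 mRNA was measured by qRT-PCR, normalized to ACTB, GAPDH and POLR2A, and fitted bidirectionally against DMSO.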
# [10] = read-out: Transforming Growth Factor (TGFA), TGFA (gene 7039); test: LTEA_HepaRG_TGFA: Life Technologies and Expression Analysis (LTEA) Assay for Transforming Growth Factor (TGFA) using HepaRG (AID 2283532); conditions: mRNA level, 48 h; actives raise or lower the signal
# Procedure, shortened: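 Gene expression of TGFA was quantified by qRT-PCR after human HepaRG cells were treated for 48 h with test chemicals (eight concentrations, highest 100 uM, 0.5% DMSO). Activity in either direction was fitted relative to DMSO.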
# [11] = read-out: Transforming Growth Factor (TGFB1), TGFB1 (gene 7040); test: LTEA_HepaRG_TGFB1: Life Technologies and Expression Analysis (LTEA) Assay for Transforming Growth Factor (TGFB1) Transporter using HepaRG (AID 2283533); conditions: mRNA level, 48 h; actives raise or lower the signal
# Procedure, shortened: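 Differentiated human HepaRG cells in serum-free induction medium were exposed in duplicate for 48 h to eight concentrations (top 100 uM, half-log steps, 0.5% DMSO). TGFB1 mRNA was quantified by qRT-PCR, normalized to ACTB, GAPDH, POLR2A, and fitted bidirectionally against DMSO.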
# [12] = read-out: TIMP1, TIMP1 (gene 7076); test: LTEA_HepaRG_TIMP1: Life Technologies and Expression Analysis (LTEA) Assay for TIMP1 using HepaRG (AID 2283534); conditions: mRNA level, 48 h; actives raise or lower the signal;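 note: TaqMan qRT-PCR signal normalized to ACTB GAPDH and POLR2A housekeeping genes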
# Procedure, shortened: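 Differentiated human HepaRG cells in serum-free induction medium were exposed 48 h to chemicals (8 half-log concentrations, top 100 uM, 0.5% DMSO). TIMP1 mRNA was quantified by TaqMan qRT-PCR, normalized to ACTB/GAPDH/POLR2A; bidirectional fit versus DMSO.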
# [13] = read-out: Tumor necrosis factor receptor 1 (TNFRSF1A), TNFRSF1A (gene 7132); test: LTEA_HepaRG_TNFRSF1A: Life Technologies and Expression Analysis (LTEA) Assay for Tumor necrosis factor receptor 1 (TNFRSF1A) using HepaRG (AID 2283535); conditions: mRNA level, 48 h; actives raise or lower the signal
# Procedure, shortened: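 Differentiated human HepaRG cells were exposed in duplicate for 48 h in serum-free induction medium to eight concentrations (top 100 uM, half-log steps, 0.5% DMSO). TNFRSF1A mRNA was quantified by qRT-PCR, normalized to ACTB, GAPDH and POLR2A, then fitted bidirectionally against DMSO.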
# [14] = read-out: Thyroid Hormone Responsive (THRSP), THRSP (gene 7069); test: LTEA_HepaRG_THRSP: Life Technologies and Expression Analysis (LTEA) Assay for Thyroid Hormone Responsive (THRSP) using HepaRG (AID 2283536); conditions: mRNA level, 48 h; actives raise or lower the signal
# Procedure, shortened: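 Cell model: human HepaRG, approx. 100,000 cells/well, 0.5% DMSO vehicle. Exposure lasts 48 h; phenobarbital 1 mM serves as induction positive control. Gene expression is measured by qRT-PCR against three endogenous control genes.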
# [15] = read-out: UDP glucuronosyltransferase (UGT1A1), UGT1A1 (gene 54658); test: LTEA_HepaRG_UGT1A1: Life Technologies and Expression Analysis (LTEA) Assay for UDP glucuronosyltransferase (UGT1A1) using HepaRG (AID 2283538); conditions: mRNA level, 48 h; actives raise or lower the signal
# Procedure, shortened: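 mRNA induction or loss of UGT1A1, by TaqMan qRT-PCR, in duplicate HepaRG wells after 48 h exposure to half-log dilutions topping at 100 uM; DMSO (0.5%) served as baseline.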
# [16] = read-out: UDP glucuronosyltransferase (UGT1A6), UGT1A6 (gene 54578); test: LTEA_HepaRG_UGT1A6: Life Technologies and Expression Analysis (LTEA) Assay for UDP glucuronosyltransferase (UGT1A6) using HepaRG (AID 2283539); conditions: mRNA level, 48 h; actives raise or lower the signal
# Procedure, shortened: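 Human HepaRG cells were dosed for 48 h in serum-free induction medium with 0.5% DMSO vehicle, eight-point half-log series from 100 uM, in duplicate. UGT1A6 mRNA was measured by qRT-PCR, normalized to ACTB, GAPDH, POLR2A, and fitted bidirectionally against DMSO.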
# [17] = read-out: X-box binding protein 1 (XBP1), XBP1 (gene 7494); test: LTEA_HepaRG_XBP1: Life Technologies and Expression Analysis (LTEA) Assay for X-box binding protein 1 (XBP1) using HepaRG (AID 2283540); conditions: mRNA level, 48 h; actives raise or lower the signal
# Procedure, shortened: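 Differentiated human HepaRG cells in serum-free induction medium were exposed in duplicate for 48 h to eight half-log concentrations up to 100 uM in 0.5% DMSO. XBP1 mRNA was quantified by qRT-PCR, normalised to ACTB, GAPDH and POLR2A, with bidirectional fitting against DMSO.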
# [18] = LTEA_HepaRG_LDH_cytotoxicity: Cytotoxicity Assessment in the Life Technologies and Expression Analysis (LTEA) Assay (AID 2283563; active = hit-call score of the fitted dose curve at least 0.9, where 1 is the maximum)
# Procedure, shortened: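 Differentiated human HepaRG cells, plated 48 h beforehand, were switched to serum-free induction medium and exposed for 48 h to eight half-log concentrations (top 100 uM) in 0.5% DMSO. LDH was measured in spent medium; activity was fitted relative to DMSO vehicle.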
# [19] = ATG_XTT_Cytotoxicity: Cytotoxicity Assessment in the Attagene TRANS-FACTORIAL HepG2 Assay (AID 2283584; active = hit-call score of the fitted dose curve at least 0.9, where 1 is the maximum;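 for AC50: cells exposed to compound for 24 h before reading; active means loss of viability signal versus DMSO baseline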)
# Procedure, shortened: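 HepG2 human liver cells, transiently transfected with multiple GAL4-UAS reporter units, were dosed and read at 24 h by XTT as cell number. Loss of signal was fitted relative to DMSO negative control baseline.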
# [20] = read-out: Cellular tumor antigen p53 (Homo sapiens) (UniProt P04637); test: LTEA_HepaRG_TP53: Life Technologies and Expression Analysis (LTEA) Assay for Tumor Protein P53 (TP53) using HepaRG (AID 2283537); conditions: mRNA level, 48 h; actives raise or lower the signal
# Procedure, shortened: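 HepaRG, 48 h exposure, top 100 uM, half-log 8-point, 0.5% DMSO vehicle, duplicates. Read: TP53 mRNA by TaqMan qRT-PCR, normalised to ACTB/GAPDH/POLR2A; bidirectional fit vs DMSO.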
# Chain of Signal transducer and activator of transcription 3 (Homo sapiens) (P40763 whole entry, looked up): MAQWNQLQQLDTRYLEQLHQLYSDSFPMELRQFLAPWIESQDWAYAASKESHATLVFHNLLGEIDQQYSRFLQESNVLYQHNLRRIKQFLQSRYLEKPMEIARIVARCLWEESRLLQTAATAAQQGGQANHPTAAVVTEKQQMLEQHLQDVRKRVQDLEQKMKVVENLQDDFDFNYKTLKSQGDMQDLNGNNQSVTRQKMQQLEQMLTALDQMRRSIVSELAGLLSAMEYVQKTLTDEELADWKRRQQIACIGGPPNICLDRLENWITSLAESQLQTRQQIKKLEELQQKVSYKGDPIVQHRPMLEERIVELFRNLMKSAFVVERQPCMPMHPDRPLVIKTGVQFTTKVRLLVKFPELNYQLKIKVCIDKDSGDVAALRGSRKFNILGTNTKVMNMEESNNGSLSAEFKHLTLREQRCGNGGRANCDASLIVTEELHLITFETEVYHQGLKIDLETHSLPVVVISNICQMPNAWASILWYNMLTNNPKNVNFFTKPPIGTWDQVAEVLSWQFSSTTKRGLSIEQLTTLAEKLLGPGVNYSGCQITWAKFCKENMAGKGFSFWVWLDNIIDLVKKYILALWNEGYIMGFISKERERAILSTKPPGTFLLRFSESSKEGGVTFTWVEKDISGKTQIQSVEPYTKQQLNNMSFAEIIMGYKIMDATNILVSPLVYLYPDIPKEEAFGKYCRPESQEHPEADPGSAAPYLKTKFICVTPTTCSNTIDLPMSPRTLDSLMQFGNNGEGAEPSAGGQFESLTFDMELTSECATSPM
# Chain of Nuclear factor erythroid 2-related factor 2 (Homo sapiens) (Q16236 whole entry, looked up): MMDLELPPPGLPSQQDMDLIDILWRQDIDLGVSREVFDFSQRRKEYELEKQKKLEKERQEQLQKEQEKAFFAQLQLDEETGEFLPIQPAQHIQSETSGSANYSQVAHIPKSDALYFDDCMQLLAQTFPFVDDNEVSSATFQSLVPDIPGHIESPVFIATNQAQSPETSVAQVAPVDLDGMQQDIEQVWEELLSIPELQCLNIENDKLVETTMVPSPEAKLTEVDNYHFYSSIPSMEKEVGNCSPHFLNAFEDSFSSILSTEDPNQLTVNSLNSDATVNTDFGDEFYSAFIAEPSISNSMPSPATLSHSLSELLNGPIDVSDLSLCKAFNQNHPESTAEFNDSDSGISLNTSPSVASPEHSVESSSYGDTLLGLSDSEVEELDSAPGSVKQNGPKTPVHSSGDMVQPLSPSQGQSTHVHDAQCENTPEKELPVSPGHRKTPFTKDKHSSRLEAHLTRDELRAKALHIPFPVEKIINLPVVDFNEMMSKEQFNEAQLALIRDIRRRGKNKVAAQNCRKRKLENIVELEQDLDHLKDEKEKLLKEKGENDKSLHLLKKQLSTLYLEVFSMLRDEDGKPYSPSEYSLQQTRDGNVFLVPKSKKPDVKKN
# Chain of Cellular tumor antigen p53 (Homo sapiens) (P04637 whole entry, looked up): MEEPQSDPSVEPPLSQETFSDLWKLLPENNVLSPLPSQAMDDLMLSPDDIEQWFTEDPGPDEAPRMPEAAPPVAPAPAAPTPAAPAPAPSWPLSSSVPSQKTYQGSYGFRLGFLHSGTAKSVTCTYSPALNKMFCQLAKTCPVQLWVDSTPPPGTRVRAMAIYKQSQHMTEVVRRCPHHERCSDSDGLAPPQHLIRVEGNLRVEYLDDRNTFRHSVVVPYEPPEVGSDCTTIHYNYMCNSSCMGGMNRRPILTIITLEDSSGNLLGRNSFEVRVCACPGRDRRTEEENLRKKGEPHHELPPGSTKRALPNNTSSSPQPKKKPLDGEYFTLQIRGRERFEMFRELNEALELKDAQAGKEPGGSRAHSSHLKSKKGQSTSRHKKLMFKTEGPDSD
smiles,measurement,setting,value
CCOP(=S)(OCC)SCSCC,outcome,[1],inactive
same,outcome,[2],inactive
same,outcome,[3],inactive
same,outcome,[4],inactive
same,outcome,[5],inactive
same,outcome,[6],inactive
same,outcome,[7],inactive
same,outcome,[8],inactive
same,outcome,[9],inactive
same,outcome,[10],inactive
same,outcome,[11],inactive
same,outcome,[12],inactive
same,outcome,[13],inactive
same,outcome,[14],inactive
same,outcome,[15],inactive
same,outcome,[16],inactive
same,outcome,[17],inactive
same,outcome,[18],inactive
same,outcome,[19],inactive
FC(F)(F)c1ccc(Cl)cc1,outcome,[19],inactive
CCCCN(CCCC)SN(C)C(=O)Oc1cccc2c1OC(C)(C)C2,outcome,[1],inactive
same,outcome,[2],inactive
same,outcome,[3],inactive
same,outcome,[4],inactive
same,outcome,[5],inactive
same,outcome,[6],inactive
same,outcome,[7],inactive
same,outcome,[8],inactive
same,outcome,[9],inactive
same,outcome,[10],inactive
same,outcome,[11],inactive
same,outcome,[12],inactive
same,outcome,[13],inactive
same,outcome,[14],inactive
same,AC50,[15],10 µM (active)
same,outcome,[16],inactive
same,outcome,[17],inactive
same,outcome,[18],inactive
same,outcome,[19],inactive
Cc1ccc([N+](=O)[O-])cc1C,outcome,[1],inactive
same,outcome,[2],inactive
same,outcome,[3],inactive
same,outcome,[4],inactive
same,outcome,[5],inactive
same,outcome,[6],inactive
same,outcome,[7],inactive
same,outcome,[8],inactive
same,outcome,[9],inactive
same,outcome,[10],inactive
same,outcome,[11],inactive
same,outcome,[12],inactive
same,outcome,[13],inactive
same,outcome,[14],inactive
same,outcome,[15],inactive
same,outcome,[16],inactive
same,outcome,[17],inactive
same,outcome,[18],inactive
same,outcome,[19],inactive
CC(Cl)CN(C)C (stereo unspecified),outcome,[19],inactive
CC(C)Nc1ccc(Nc2ccccc2)cc1,outcome,[19],inactive
N#C/C=C/c1ccccc1,outcome,[19],inactive
CCCCc1ccc(O)cc1,outcome,[19],inactive
ClC(Cl)(Cl)c1ccccc1,outcome,[1],inactive
same,outcome,[2],inactive
same,outcome,[3],inactive
same,outcome,[4],inactive
same,outcome,[6],inactive
same,outcome,[7],inactive
same,outcome,[8],inactive
same,outcome,[9],inactive
same,outcome,[10],inactive
same,outcome,[11],inactive
same,outcome,[12],inactive
same,outcome,[13],inactive
same,outcome,[14],inactive
same,outcome,[20],inactive
same,outcome,[15],inactive
same,outcome,[16],inactive
same,outcome,[17],inactive
same,outcome,[18],inactive
CCOP(=S)(NC(C)C)Oc1ccccc1C(=O)OC(C)C (stereo unspecified),outcome,[19],inactive
CCCCCCCc1ccc(O)cc1,outcome,[1],inactive
same,outcome,[2],inactive
same,outcome,[3],inactive
same,outcome,[4],inactive
same,outcome,[5],inactive
same,outcome,[6],inactive
same,outcome,[7],inactive
same,outcome,[8],inactive
same,outcome,[9],inactive
same,outcome,[10],inactive
same,outcome,[11],inactive
same,outcome,[12],inactive
same,outcome,[13],inactive
same,outcome,[14],inactive
same,outcome,[15],inactive
same,outcome,[16],inactive
same,outcome,[17],inactive
same,outcome,[18],inactive
same,AC50,[19],152 µM (active) and 185 µM (active) and 129 µM (active)
N#Cc1c(-c2ccc(Cl)cc2)[nH]c(C(F)(F)F)c1Br,outcome,[19],inactive
